Reference: PubChem BioAssay AID778 (Sanford-Burnham Center for Chemical Genomics, 2007)
Screen size: about 96,000 compounds; about 20,000 (21%) were called active.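 How the source made its calls: active means CYP2C19 inhibition above a set limit at 5 µM in the primary screen (cut at about 50% in these data); inactive means the rest.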 A selection follows.

These compounds were tested against Cytochrome P450 2C19 (Homo sapiens) (UniProt P33261) (assay: blockers of cytochrome P450 2C19 activity – biochemical, luminescence, ADME assay, primary screen (AID 778;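 further: plate controls were negative control wells for no effect and 2.5 mM tranylcypromine positive control for full effect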)). Conditions: CYP2C19 Supersomes, luciferin-H EGE luminescence, 30 min; at 5 µM; active compounds read high.
Sequence of Cytochrome P450 2C19 (Homo sapiens) (P33261 whole entry, looked up): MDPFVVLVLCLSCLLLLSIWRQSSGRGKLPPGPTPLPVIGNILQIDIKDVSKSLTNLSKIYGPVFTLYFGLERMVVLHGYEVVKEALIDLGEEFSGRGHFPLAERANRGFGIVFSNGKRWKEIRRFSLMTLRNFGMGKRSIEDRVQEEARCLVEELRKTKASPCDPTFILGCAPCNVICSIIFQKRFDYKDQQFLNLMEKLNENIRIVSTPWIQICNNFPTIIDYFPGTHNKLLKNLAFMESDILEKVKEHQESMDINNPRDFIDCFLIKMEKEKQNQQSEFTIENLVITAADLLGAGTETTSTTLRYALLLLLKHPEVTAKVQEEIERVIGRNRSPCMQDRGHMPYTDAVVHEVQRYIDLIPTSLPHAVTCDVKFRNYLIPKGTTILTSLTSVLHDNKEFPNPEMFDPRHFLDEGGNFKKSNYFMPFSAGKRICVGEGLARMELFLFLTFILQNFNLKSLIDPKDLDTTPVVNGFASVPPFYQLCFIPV

Question: `Cc1ccc(SCc2cc(=O)[nH]c(N3CCCCC3)n2)cc1` was tested. Which inhibition did it give?
Answer: 30.5% (inactive)

Question: With `Cc1ccc2nc(-c3ccccc3)cc(C(=O)O)c2c1` as the compound, how does the inhibition read?
Answer: -3.4% (inactive)

Question: With `CC1(C)C/C(=C(/C#N)C(N)=O)CCO1` as the compound, how does the inhibition read?
Answer: -16.7% (inactive)

Question: `CC(=O)CCS(=O)(=O)c1ccc(C)c(C)c1` was tested. Which inhibition did it give?
Answer: 35.1% (inactive)

Question: Which inhibition does the source give for `COC(=O)c1sc(=S)n(-c2ccc(Cl)cc2)c1C` here?
Answer: 62.9% (active)

Question: Which inhibition does the source give for `Cc1cc(=O)n2c3c(cccc13)CCC2` here?
Answer: 18.8% (inactive)

Question: For `NC(=O)COc1ccc(/C=N/NC(=O)C2CCCN2S(=O)(=O)c2ccc(Cl)cc2)cc1` (stereo unspecified), which inhibition is on record?
Answer: 19.2% (inactive)

Question: For `Cc1occc1C(=O)Nc1cccc(Cn2cccn2)c1`, which inhibition is on record?
Answer: 57% (active)

Question: Which inhibition does the source give for `Cc1nnc(NC(=O)Cn2c(=O)sc3ccccc32)s1` here?
Answer: 47.6% (inactive)

Question: With `CC(C)N(C(=O)Cn1c(SCC(=O)N2CCN(c3ccccc3)CC2)nc2ccccc21)C(C)C` as the compound, how does the inhibition read?
Answer: 6.9% (inactive)

Question: `CCCSc1nc2c(c(=O)n(C)c(=O)n2C)n1Cc1ccc(C)cc1` was tested. Which inhibition did it give?
Answer: 17.6% (inactive)

Question: For `CSc1nnc2c(n1)OC(c1ccsc1)N(C(C)=O)c1ccccc1-2` (stereo unspecified), which inhibition is on record?
Answer: 5.9% (inactive)

Question: With `CCSc1nc(=S)n(CC)c(C)c1C(C)=O` as the compound, how does the inhibition read?
Answer: -23.9% (inactive)

Question: Which inhibition does the source give for `CCOc1ccc(N2C(=O)CC(N(O)c3ccccc3)C2=O)cc1` (stereo unspecified) here?
Answer: 20.3% (inactive)

Question: How did the inhibition turn out when `CCOC(=O)C1Cn2c(nc3c(c2=O)C(C)(CC)Cc2ccccc2-3)S1` (stereo unspecified) was run?
Answer: 97.8% (active)

Question: `CC(=O)c1sc(NC(=O)c2cccc3ccccc23)nc1C` was tested. Which inhibition did it give?
Answer: -21.9% (inactive)

Question: `COC(=O)C(C)Oc1ccc2c(-c3cccc([N+](=O)[O-])c3)cc(=O)oc2c1` (stereo unspecified) was tested. Which inhibition did it give?
Answer: 28.8% (inactive)

Question: `CN1CCN(Cc2c(O)ccc3c2oc(=O)c2ccccc23)CC1` was tested. Which inhibition did it give?
Answer: -0.1% (inactive)

Question: With `FC(F)(F)c1cccc(-c2cc3ccccc3nc2N2CCCC2)c1` as the compound, how does the inhibition read?
Answer: 16.1% (inactive)

Question: Which inhibition does the source give for `COCc1cc(=O)[nH]c2cc(NC(=O)C(F)(F)F)c(C)cc12` here?
Answer: 0.8% (inactive)

Question: Which inhibition does the source give for `COc1ccc(OCc2ccc(-c3nc4ccccc4c(=O)n3N)o2)cc1` here?
Answer: 51.4% (active)

Question: For `O=C(NC1CCCC1)c1ccc(Br)s1`, which inhibition is on record?
Answer: 71.3% (active)

Question: How did the inhibition turn out when `CCCC(=O)Nc1ccccc1N1CCN(C(=O)c2ccccc2)CC1` was run?
Answer: 33% (inactive)

Question: For `COc1cc(Cl)c(S(=O)(=O)N2CCN(Cc3ccc4c(c3)OCO4)CC2)cc1Cl`, which inhibition is on record?
Answer: 36.2% (inactive)

Question: `Cc1nc(CNS(=O)(=O)c2ccc(Oc3ccccc3)cc2)cs1` was tested. Which inhibition did it give?
Answer: 73.1% (active)

Question: `CCc1c(C)sc(NC(=O)OC)c1C(=O)N1CCOCC1` was tested. Which inhibition did it give?
Answer: -0.7% (inactive)
